Values joined by “and” are separate entries in the source; they are usually repeats but may differ in a detail not shown here. Equal values may be shown once. The source holds several records for some structures; these can differ, active in one and inactive in another. Active and inactive are the calls of the source. The calls were made as follows: active = hit-call score of the fitted dose curve at least 0.9, where 1 is the maximum; inactive = score below 0.9.
read-out: Vascular endothelial growth factor receptor 2 (Homo sapiens) (UniProt P35968); assay: BSK_4H_VEGFRII: BioMAP Diversity Plus: 4H Assay for Vascular endothelial growth factor receptor 2 (VEGFR2) Biomarker Activity (AID 2283031); settings: primary human endothelial cells (HUVEC); actives raise or lower the signal;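 as to AC50: cell-surface VEGFR2 protein level quantified by ELISA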
Method in brief: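 Measured by ELISA after 24 h of compound treatment: VEGFR2 on primary human umbilical vein endothelial cells, fitted in both directions relative to DMSO. Parallel cultures received SRB staining (560 nm) for overt cytotoxicity.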

SMILES	outcome	AC50
O=P(O)(O)CCC(F)(F)C(F)(F)C(F)(F)C(F)(F)C(F)(F)C(F)(F)C(F)(F)C(F)(F)F	inactive	–
CCC(C)c1ccccc1O (stereo unspecified)	inactive	–
O=C(O)C(F)(F)OC(F)(F)C(F)(F)OC(F)(F)C(F)(F)OC(F)(F)C(F)(F)C(F)(F)C(F)(F)F	inactive	47.7 µM (active)
CCCCCCCCCCCCCCC	inactive	–
O=C1NS(=O)(=O)c2ccccc21	inactive	–
C[C@]12CC[C@@H]3c4ccc(O)cc4CC[C@H]3[C@@H]1C[C@@H](O)[C@@H]2O	inactive	–
CCOC(=O)CN[C@@H](C(=O)N1CC[C@H]1C(=O)NCc1ccc(/C(N)=N/O)cc1)C1CCCCC1	inactive	–
CCCCC(CC)C(=O)OCCOCCOCCOCCOC(=O)C(CC)CCCC (stereo unspecified)	inactive	–
Clc1ccc(Nc2nnc(Cc3ccncc3)c3ccccc23)cc1	inactive	–
Cc1cccc2c1ccc1ccccc12	inactive	–
CC(C)(C)c1ccc(O)c(O)c1	inactive	–
CN(C)c1ccc(C(=C2C=CC(=[N+](C)C)C=C2)c2ccccc2)cc1	–	0.0249 µM (active)
O=P(O)(O)CCC(F)(F)C(F)(F)C(F)(F)C(F)(F)C(F)(F)C(F)(F)F	inactive	–
O=S(=O)(O)C(F)(F)C(F)(F)C(F)(F)C(F)(F)C(F)(F)C(F)(F)C(F)(F)C(F)(F)C(F)(F)C(F)(F)F	inactive	–
O=C(NO)c1ccccc1	inactive	–
CC[N+](CC)(CC)Cc1ccccc1	inactive	–
O=C(c1ccccc1)c1ccccc1	inactive	–
OCC(F)(F)C(F)(F)C(F)(F)C(F)(F)C(F)(F)C(F)(F)C(F)(F)C(F)(F)C(F)(F)C(F)(F)C(F)(F)F	inactive	–
O=C1OC2(c3ccccc31)c1cc(I)c(O)c(I)c1Oc1c2cc(I)c(O)c1I	–	3.36 µM (active)

SMILES	outcome	AC50
Cc1[nH]nc2c1N=C(c1ccccc1Cl)c1cc([N+](=O)[O-])ccc1N2	–	2.43 µM (active)
O=C(NCc1ncc(C(F)(F)F)cc1Cl)c1c(Cl)cccc1Cl	inactive	–
N=C(N)c1ccc(OCCCCCOc2ccc(C(=N)N)cc2)cc1	inactive	–
C=CC(C)(CCC=C(C)C)OC(C)=O (stereo unspecified)	–	31.5 µM (active)
CCCCCCCCCCCCCCCCCC[N+](C)(C)Cc1ccccc1	inactive	–
O=C(O)CCC(F)(F)C(F)(F)C(F)(F)C(F)(F)C(F)(F)C(F)(F)F	inactive	–
Oc1ccc(Cc2ccccc2O)cc1	inactive	–
CCCCC=O	inactive	–
CN(CCO)S(=O)(=O)C(F)(F)C(F)(F)C(F)(F)C(F)(F)C(F)(F)C(F)(F)C(F)(F)C(F)(F)F	inactive	–
COCN(COC)c1nc(N(COC)COC)nc(N(COC)COC)n1	inactive	–
O=C1c2ccc(O)c(O)c2C(=O)c2c(O)ccc(O)c21	inactive	–
OCCN1CN(CCO)CN(CCO)C1	–	33.9 µM (active)
CCCCc1oc2ccccc2c1C(=O)c1cc(I)c(OCCN(CC)CC)c(I)c1	–	21.2 µM (active)
O=C(O)CCC(F)(F)C(F)(F)C(F)(F)C(F)(F)C(F)(F)F	inactive	–
CN(Cc1cnc2nc(N)nc(N)c2n1)c1ccc(C(=O)N[C@@H](CCC(=O)O)C(=O)O)cc1	inactive	–
O=C(CC(=O)C(F)(F)C(F)(F)C(F)(F)F)c1cccs1	inactive	8.16 µM (active)
CS(=O)(=O)c1ccc([C@@H](CC2CCCC2)C(=O)Nc2cnccn2)cc1Cl	inactive	–
CC1=NN(c2ccccc2)C(=O)C1	inactive	–

read-out: Human Leukocyte Antigen - DR isotype (HLADR), HLA-DRA (gene 3122); assay: BSK_BE3C_HLADR: BioMAP Diversity Plus: BE3C Assay for Human Leukocyte Antigen - DR isotype (HLADR) Biomarker Activity (AID 2283032); settings: primary human bronchial epithelial cells; actives raise or lower the signal
Method in brief: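 ELISA read-out of HLA-DR on human lung bronchial epithelial primary cells, measured 24 h post-dosing. Both increases and decreases were scored relative to DMSO vehicle.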

SMILES	outcome	AC50
O=P(O)(O)CCC(F)(F)C(F)(F)C(F)(F)C(F)(F)C(F)(F)C(F)(F)C(F)(F)C(F)(F)F	inactive	–
CCC(C)c1ccccc1O (stereo unspecified)	inactive	–
O=C(O)C(F)(F)OC(F)(F)C(F)(F)OC(F)(F)C(F)(F)OC(F)(F)C(F)(F)C(F)(F)C(F)(F)F	–	3.73 µM (active) and 3.7 µM (active)
CCCCCCCCCCCCCCC	inactive	–
O=C1NS(=O)(=O)c2ccccc21	inactive	–
C[C@]12CC[C@@H]3c4ccc(O)cc4CC[C@H]3[C@@H]1C[C@@H](O)[C@@H]2O	inactive	–
CCOC(=O)CN[C@@H](C(=O)N1CC[C@H]1C(=O)NCc1ccc(/C(N)=N/O)cc1)C1CCCCC1	inactive	–
CCCCC(CC)C(=O)OCCOCCOCCOCCOC(=O)C(CC)CCCC (stereo unspecified)	inactive	–
Clc1ccc(Nc2nnc(Cc3ccncc3)c3ccccc23)cc1	inactive	–
Cc1cccc2c1ccc1ccccc12	inactive	–
CC(C)(C)c1ccc(O)c(O)c1	inactive	–
CN(C)c1ccc(C(=C2C=CC(=[N+](C)C)C=C2)c2ccccc2)cc1	–	0.0162 µM (active)
O=P(O)(O)CCC(F)(F)C(F)(F)C(F)(F)C(F)(F)C(F)(F)C(F)(F)F	inactive	–
O=S(=O)(O)C(F)(F)C(F)(F)C(F)(F)C(F)(F)C(F)(F)C(F)(F)C(F)(F)C(F)(F)C(F)(F)C(F)(F)F	–	18.2 µM (active) and 15.8 µM (active)
O=C(NO)c1ccccc1	inactive	–
CC[N+](CC)(CC)Cc1ccccc1	inactive	–
O=C(c1ccccc1)c1ccccc1	inactive	–
OCC(F)(F)C(F)(F)C(F)(F)C(F)(F)C(F)(F)C(F)(F)C(F)(F)C(F)(F)C(F)(F)C(F)(F)C(F)(F)F	–	251 nM (active) and 154 nM (active)
O=C1OC2(c3ccccc31)c1cc(I)c(O)c(I)c1Oc1c2cc(I)c(O)c1I	–	4.33 µM (active)

SMILES	outcome	AC50
Cc1[nH]nc2c1N=C(c1ccccc1Cl)c1cc([N+](=O)[O-])ccc1N2	–	10.3 µM (active)
O=C(NCc1ncc(C(F)(F)F)cc1Cl)c1c(Cl)cccc1Cl	inactive	–
N=C(N)c1ccc(OCCCCCOc2ccc(C(=N)N)cc2)cc1	–	22.7 µM (active)
C=CC(C)(CCC=C(C)C)OC(C)=O (stereo unspecified)	–	30.2 µM (active)
CCCCCCCCCCCCCCCCCC[N+](C)(C)Cc1ccccc1	–	2.05 µM (active)
O=C(O)CCC(F)(F)C(F)(F)C(F)(F)C(F)(F)C(F)(F)C(F)(F)F	inactive	–
Oc1ccc(Cc2ccccc2O)cc1	inactive	–
CCCCC=O	inactive	–
CN(CCO)S(=O)(=O)C(F)(F)C(F)(F)C(F)(F)C(F)(F)C(F)(F)C(F)(F)C(F)(F)C(F)(F)F	inactive	–
COCN(COC)c1nc(N(COC)COC)nc(N(COC)COC)n1	inactive	–
O=C1c2ccc(O)c(O)c2C(=O)c2c(O)ccc(O)c21	inactive	–
OCCN1CN(CCO)CN(CCO)C1	–	35.5 µM (active)
CCCCc1oc2ccccc2c1C(=O)c1cc(I)c(OCCN(CC)CC)c(I)c1	–	15.1 µM (active)
O=C(O)CCC(F)(F)C(F)(F)C(F)(F)C(F)(F)C(F)(F)F	inactive	–
CN(Cc1cnc2nc(N)nc(N)c2n1)c1ccc(C(=O)N[C@@H](CCC(=O)O)C(=O)O)cc1	inactive	–
O=C(CC(=O)C(F)(F)C(F)(F)C(F)(F)F)c1cccs1	–	20.4 µM (active) and 23.8 µM (active)
CS(=O)(=O)c1ccc([C@@H](CC2CCCC2)C(=O)Nc2cnccn2)cc1Cl	inactive	–
CC1=NN(c2ccccc2)C(=O)C1	inactive	–
